Sampled rows, rich in hits. Any-hit rate of the full collection: about 5.7%.
hgDAF-12 ag: H. glycines DAF-12 receptor agonists, primary screen, cell-based, luminescence, HEK293, GAL4 fusion, UAS-luciferase; hit rate 1.8% among 370,000; Nuclear hormone receptor DAF-12 (Heterodera glycines), GAL4 fusion; activation, % at 6.8 µM; AID 687014, 2013; HEK293 GAL4-hgDAF12 UAS-luciferase reporter, agonist luminescence; normalized to butyrate control;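 active = activation above a cutoff set at the mean of all screened compounds plus 3 SD, cut at about 10% in these data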;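 also: 0% = DMSO wells and 100% = sodium butyrate wells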
hcDAF-12 act: H. contortus DAF-12 nuclear receptor activators, primary screen, cell-based, luminescence, HEK293, lit1-tk-luc reporter. HEK293 hcDAF-12 lit1-tk-luc reporter; 0% DMSO, 100% Δ7-dafachronic acid. activation, % at 6.8 µM. hit rate 1.4% among 370,000. AID 652067, 2013;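 active = activation above the mean of all tested compounds plus 3 SD, cut at about 5.5% in these data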;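 also: 100% = response to 3 µM Δ7-dafachronic acid high control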
ssDAF12 agonist: S. stercoralis DAF-12 nuclear receptor activators, primary screen, cell-based, luminescence, HEK293, GRIP1 co-expression, lit1-tk-luc; Nuclear hormone receptor DAF-12 (Strongyloides stercoralis); HEK293 ssDAF-12/GRIP1 lit1-tk-luc reporter; % of 3 µM dafachronic acid response; activation, % at 6.8 µM; hit rate 1% among 370,000; AID 652126, 2013;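 active = activation above the mean over all tested compounds plus 3 SD, cut at about 0.9% in these data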;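 also: 0% = DMSO-only wells and 100% = 3 µM delta7-dafachronic acid wells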
DAX1 inh-1: DAX1 (NR0B1) inhibitors, primary screen, cell-based, HEK293, Gal4-DAX1, luciferase luminescence; hit rate 0.99% among 340,000; Nuclear receptor subfamily 0 group B member 1 (Homo sapiens), P51843; inhibition, % at 6.75 µM; HEK293 Gal4-DAX1 luciferase reporter;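 active = inhibition above the mean over all tested compounds plus 3 SD, cut at about 4.2% in these data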;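 also: 0% = DAX1-transfected cells with DMSO and 100% = empty-vector control cells with DMSO; inhibition shows as a rise in luminescence from relieved DAX1 repression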
Target sequence (P51843 207-470 limits assumed): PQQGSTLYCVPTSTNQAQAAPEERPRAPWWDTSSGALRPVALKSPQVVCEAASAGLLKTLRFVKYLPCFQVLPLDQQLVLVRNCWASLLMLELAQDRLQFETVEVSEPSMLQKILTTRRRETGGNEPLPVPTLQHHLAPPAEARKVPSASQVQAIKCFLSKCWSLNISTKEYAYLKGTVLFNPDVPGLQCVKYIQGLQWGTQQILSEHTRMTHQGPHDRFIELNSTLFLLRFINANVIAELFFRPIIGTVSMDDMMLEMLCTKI
AHR act: AHR activators, primary screen, cell-based, luminescence, luciferase reporter, human; AHR-responsive luciferase reporter cells; activation, % at 5 µM; hit rate 2.5% among 320,000; AID 2796, 2010; in the data active = activation above about 47%;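 also: 0% = vehicle wells and 100% = reference agonist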
DAX1 inh-2: DAX1 (NR0B1) inhibitors on StAR promoter, primary screen, cell-based, luminescence, SF-1 (NR5A1), full-length DAX-1. HEK293T StAR-luciferase reporter, SF-1/DAX-1 repression relief. inhibition, % at 6.8 µM. hit rate 1.1% among 370,000;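 active = inhibition above the mean over all tested compounds plus 3 SD, cut at about 3.6% in these data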;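 also: 0% = DAX-1 cells with DMSO and 100% = cells lacking DAX-1 with DMSO; higher inhibition means more luminescence from relief of DAX-1 repression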
AHR act cf: AHR activators, confirmation, cell-based, luminescence, luciferase reporter, human; shares compounds with AHR act; human cells, AHR-responsive luciferase reporter; activation, % at 9 µM; hit rate 87% among 2,300; AID 2845, 2010; in the data active = activation above about 49%;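 also: HepG2 hepatoma cells carrying a DRE-driven firefly luciferase reporter; 0% = vehicle wells and 100% = reference agonist wells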
PXR act counter: human PXR activators, counter-screen for AHR activator project, cell-based, luciferase luminescence; hit rate 88% among 2,300; shares compounds with AHR act; AID 434939, 2010; cell-based PXR reporter; activation, % at 11.6 µM; in the data active = activation above about 11%;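 also: human hepatoma DPX-2 cells expressing full-length human PXR; 0% = DMSO and 100% = reference agonist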
* marks the source's active call; other numbers are inactive results.

NC1=NC(=Nc2ccc(Br)cc2)c2ccccc21 was read as hgDAF-12 ag 4.9, hcDAF-12 act 0.5, ssDAF12 agonist -1.1, DAX1 inh-1 -0.3, AHR act 88.2*, DAX1 inh-2 0.3, AHR act cf 12.6 and PXR act counter 14.8*.
`COc1ccc(Cl)cc1Nc1nc(N)c2ccccc2n1` gave hgDAF-12 ag 6.1, hcDAF-12 act 5.5, ssDAF12 agonist 0.9, DAX1 inh-1 0.5, AHR act 105.0*, DAX1 inh-2 -0.1, AHR act cf 115.1* and PXR act counter 13.7*.
For Cc1cccc(NC(=O)Cn2nc(-c3cccs3)ccc2=O)c1C the results were hgDAF-12 ag -2.1, hcDAF-12 act -0.1, ssDAF12 agonist -1.5, DAX1 inh-1 -1.1, AHR act 9.2 and DAX1 inh-2 0.0.
Screening N#CCCN(Cc1cccnc1)CN1C(=O)c2ccccc2C1=O returned hgDAF-12 ag -3.1, hcDAF-12 act -1.1, ssDAF12 agonist -0.8, DAX1 inh-1 1.3 and DAX1 inh-2 -0.1.
Screening Cn1c(=O)c2nc(-c3ccccc3)oc2c2ccccc21 returned hgDAF-12 ag 2.9, hcDAF-12 act 1.2, ssDAF12 agonist -0.2, DAX1 inh-1 0.9, AHR act 104.5*, DAX1 inh-2 -0.1, AHR act cf 120.1* and PXR act counter 21.7*.
For Cc1ccc(NCc2ccccc2OCc2ccccc2F)cc1 the results were hgDAF-12 ag 3.3, hcDAF-12 act -0.4, ssDAF12 agonist -0.1, DAX1 inh-1 0.9, AHR act 106.3*, DAX1 inh-2 -0.6, AHR act cf 81.8* and PXR act counter 36.4*.
For CCOc1cccc(C(=O)Nc2ccc3[nH]ncc3c2)c1 the results were hgDAF-12 ag 12.9*, hcDAF-12 act 4.7, ssDAF12 agonist -0.5, DAX1 inh-1 0.8, AHR act 92.8*, DAX1 inh-2 2.9, AHR act cf 41.3 and PXR act counter 22.9*.
Screening CC(C)c1ccc(CNNC(=O)c2ccccc2)cc1 returned hgDAF-12 ag 7.7, hcDAF-12 act 2.6, ssDAF12 agonist -0.8, DAX1 inh-1 0.5, AHR act -0.8 and DAX1 inh-2 0.3.
CC(C)Cn1c(N)c(C(=O)CSc2n[nH]c(N)n2)c(=O)n(C)c1=O was read as hgDAF-12 ag -2.2, hcDAF-12 act 0.0, ssDAF12 agonist -1.4, DAX1 inh-1 0.9, AHR act -1.5 and DAX1 inh-2 0.5.
Screening C[C@@H]1CN([C@H](C)CO)C(=O)CCCn2cc(nn2)CO[C@H]1CN(C)S(=O)(=O)c1ccccc1F returned hgDAF-12 ag 2.6, hcDAF-12 act -0.7, ssDAF12 agonist -0.9 and DAX1 inh-2 -0.4.
For O=c1[nH]nc(N2CCOCC2)c(=O)[nH]1 the results were hgDAF-12 ag 2.3, hcDAF-12 act -0.5, ssDAF12 agonist -1.3, DAX1 inh-1 2.3, AHR act -0.4 and DAX1 inh-2 0.1.
Screening Cc1ccc2cc(N)ccc2n1 returned hgDAF-12 ag -3.0, hcDAF-12 act 1.4, ssDAF12 agonist -1.1, DAX1 inh-1 -0.1 and DAX1 inh-2 0.6.
Nn1c(-c2ccc(F)cc2)nc2ccccc2c1=O was read as hgDAF-12 ag 0.4, hcDAF-12 act -0.6, ssDAF12 agonist -0.8, DAX1 inh-1 0.6, AHR act 4.3 and DAX1 inh-2 0.1.

Screens (PubChem)
